# Laboratory results published in PubChem BioAssay AID1745847 (National Center for Advancing Translational Sciences (NCATS), 2022).
# Screen size: about 2,100 compounds; about 670 (32%) were called active. Another 50% or so got no clear call; they are omitted. The list shows a part of the results. Unmarked numbers belong to inactive results. Calls come from the whole dose curve; as a rule, active = well fitted inhibition curve with a large enough effect; inconclusive = small, poorly fitted or top-dose-only effect; inactive = no such curve, though single readings can be large or run the other way.
# Experiment: CMV-Luciferase Counterscreen for Inhibitors of ATXN expression; note: nearly all actives have a fitted effect of over 55% in size
# Conditions: HEK-293 CMV-luciferase reporter, luminescence, 24 h; series mostly up to 57.5 µM; activity change, negative = inhibition: at the top concentration
# % is set by controls: 0 for no effect and ±100 for the full control effect; potency is the fitted concentration of half-maximal effect.
Structure (SMILES),"activity change, negative = inhibition",Potency
CN(C)CCCNc1nc2cc(-c3cccc(Cl)c3)sc2c(=O)n1C,-10.1%,–
CCOC(=O)c1c(NC(=O)COC(=O)Cn2cnc3ccccc32)sc(C)c1C,20.6%,–
COC(=O)c1c(NC(=O)c2ccc([N+](=O)[O-])o2)sc2c1CCN(C(C)C)C2,–,15.8 µM (active)
CCCCOc1ccc(C(=O)NNC(=O)c2cnccn2)cc1OC,–,10 µM (active)
Cc1cc(N/N=C\c2ccc(Br)cc2)nc(-n2nc(C)cc2C)n1,1.75%,–
CN(C)CCCN(C(=O)c1ccc(S(=O)(=O)N2CCCCCC2)cc1)c1nc2ccc(Br)cc2s1,-16.1% [at 11.4 µM],–
CCc1nc(N)nc(N)c1-c1ccc(N(C)Cc2ccccc2)c([N+](=O)[O-])c1,–,0.501 µM (active)
O=C(CCN1CCN(c2ccccc2)CC1)N/N=C/c1ccccc1O,–,0.501 µM (active)
O=C(C1CCCCC1)N1CCN(c2ccnc3cc(Cl)ccc23)CC1,–,5.01 µM (active)
Cc1cc(OCC(=O)NC(C)c2ccccc2)ccc1[N+](=O)[O-] (stereo unspecified),-19.4% [at 11.4 µM],–
O=C(CC1NCCc2ccccc21)Nc1ccc(Cl)cc1 (stereo unspecified),5.88% [at 11.4 µM],–
O=C(NCCc1cn2ccccc2n1)c1cc(COc2ccc3ncccc3c2)on1,–,14.1 µM (active)
O=C(c1ccoc1)N1CCN(c2cc(-c3ccccc3)nc3cc(-c4ccccc4)nn23)CC1,–,10 µM (active)
Cc1cc(Cl)ccc1-c1cc2nc(NCCCN(C)C)n(C)c(=O)c2s1,5.92% [at 11.4 µM],–
O=C(c1cnc(N2CCN(c3ccccn3)CC2)c2ccccc12)N1CCN(c2cccc(Cl)c2)CC1,–,6.31 µM (active)
CC[C@H]1CN2CCc3cc(OC)c(OC)cc3C2C[C@@H]1C[C@H]1NCCc2cc(OC)c(OC)cc21 (stereo partly specified),–,1.12 µM (active)
NS(=O)(=O)c1ccc(CCNC(=O)COC(=O)/C=C/c2cc(Br)ccc2F)cc1,-4.52% [at 11.4 µM],–
CCCC(=O)NC(c1ccccc1)c1ccc2cccnc2c1O (stereo unspecified),–,2.24 µM (active)
CCCCN(C(=O)c1cccc2c(=O)c(C)c(-c3ccccc3)oc12)c1ccccc1,–,12.6 µM (active)
COc1cccc(C(=O)c2sc(NC(C)C)nc2N)c1,267% [at 11.4 µM],–
Cc1nc2ccc(NC(=O)c3ccc(S(=O)(=O)N(C)c4ccccc4)cc3)cc2s1,–,3.98 µM (active)
O=C(CSc1n[nH]c(-c2ccccn2)n1)Nc1ccc(F)cc1,–,8.91 µM (active)
Oc1ccc2ccccc2c1/C=C/c1ccc2c(Br)cc(Br)c(O)c2n1,–,3.16 µM (active)

Structure (SMILES),"activity change, negative = inhibition",Potency
Cc1ccc(NC(=O)CSc2ccc(Br)cc2)cc1S(=O)(=O)N1CCOCC1,–,22.4 µM (active)
N#CCc1nc2ccccc2c(=O)[nH]1,-6.07%,–
O=C(O)CSc1cc(NS(=O)(=O)c2cccc([N+](=O)[O-])c2)c2ccccc2c1O,–,3.55 µM (active)
Cc1ccccc1S(=O)(=O)Cc1ccc(C(=O)N2CCN(c3cccc(C)c3C)CC2)o1,–,3.98 µM (active)
CCc1cc[n+](C2=C([O-])c3ccccc3C(=O)/C2=N\S(=O)(=O)c2cccs2)cc1,–,20 µM (active)
Cn1nnnc1Sc1ncnc2scc(-c3cccs3)c12,–,11.2 µM (active)
CN1CCC[C@H]1CCNc1ccc2c(=O)c3ccccc3n(C)c2c1,8.82%,–
CCCCNCCCOc1cccc(Cl)c1Cl,-18.4%,–
Oc1ccc(C[C@@H]2CNCCN2CCc2cc(C(F)(F)F)cc(C(F)(F)F)c2)cc1,-21.2% [at 11.4 µM],–
Cc1ccc(C)c(S(=O)(=O)N2CCN(c3ncnc4sccc34)CC2)c1,–,1.41 µM (active)
O=C(Nc1c(Cl)cccc1Cl)Oc1cccc2cccnc12,–,10 µM (active)
COC(/C(=N/O)c1ccc(Cl)cc1)c1ccccc1 (stereo unspecified),-21.2%,–
CN(C)C(=O)CSc1nc(-c2ccccc2)nc2c1CCCC2,-18.6%,–
O=C1C=C(Nc2ccccc2O)c2ccccc2C1=O,–,10 µM (active)
OC(c1ccccc1)(c1nc(-c2ccc3ccccc3c2)cs1)C(F)(F)F (stereo unspecified),26.4% [at 11.4 µM],–
C=CCc1cccc(/C=N/NC(=O)C(C)Nc2ccc(C)cc2)c1O (stereo unspecified),–,10 µM (active)
CCn1c2ccccc2c2cc(NC(=O)COC(=O)c3cc(S(=O)(=O)N4CCCCC4)ccc3Cl)ccc21,4.24% [at 11.4 µM],–
C=CCn1c(COc2ccccc2)nnc1SCC(=O)N/N=C/c1cc(Cl)ccc1O,-22.4%,–
O=C(N/N=C/c1cc(Cl)ccc1O)c1ccccc1Br,–,8.91 µM (active)
O=C(Nc1cccc2cccnc12)c1csc(COCCO)n1,4.19%,–
Cc1ccc(OCC(O)Cn2c(=N)n(CCN3CCCCC3)c3ccccc32)cc1 (stereo unspecified),-13.4%,–
O=C(/C=C/c1ccccc1Cl)c1ccccc(=O)c1O,33.6%,–
CC(=O)N1c2ccc(S(=O)(=O)N3CCC(C(=O)Nc4cccc(C(F)(F)F)c4)CC3)cc2CC1C (stereo unspecified),–,8.91 µM (active)

Structure (SMILES),"activity change, negative = inhibition",Potency
O=C(N/N=C/c1cc([N+](=O)[O-])ccc1O)c1cc(-c2ccccc2)nc2ccccc12,–,1.78 µM (active)
O=C(NCc1ccco1)c1ccc(-c2cccc(Cl)c2)o1,34.1%,–
CC[C@H]1CN2CCc3cc(OC)c(OC)cc3[C@@H]2C[C@@H]1C[C@H]1NCCc2cc(OC)c(OC)cc21,–,0.0794 µM (active)
COc1cccc(CN(C)C(=O)c2ccc(OCC(=O)Nc3cccc(C(F)(F)F)c3)c(OC)c2)c1,–,7.08 µM (active)
O=C(Nc1cccc2c1CCCC2)c1cc([N+](=O)[O-])ccc1Cl,–,6.31 µM (active)
O=C(CSc1n[nH]c(-c2ccccn2)n1)Nc1ccc(Cl)cc1,–,0.794 µM (active)
Cc1cccc(OCCCC(=O)Nc2nccs2)c1,249% [at 11.4 µM],–
NS(=O)(=O)c1ccc(CCNc2ccn3nc(-c4cccc(C(F)(F)F)c4)cc3n2)cc1,–,31.6 µM (active)
COc1ccc(Cn2c(-c3ccc(C)cc3)c[n+]3ccccc23)cc1,–,1 µM (active)
OCCN1CCN(C(=S)c2ccc(-c3ccccc3)cc2)CC1,–,2.51 µM (active)
C=CCOC(=O)C1=C[C@@H](c2ccc3c(c2)OCO3)C[C@@H](OCCCCO)O1,5.8%,–
O=c1c2c(nc3c(-c4cccc(Br)c4)c[nH]n13)CCCC2,–,3.55 µM (active)
O=C(Nc1ccc(Cl)cc1)Nc1ccc(N2CCCC2)c(S(=O)(=O)Nc2ccccc2Cl)c1,–,3.98 µM (active)
O=C(NCCc1csc(-c2cccnc2)n1)c1cccc(Cl)c1,-26.6%,–
OC[C@@H]1CN(Cc2ccc(-c3ccccc3)cc2)C[C@H](n2cnc3c(NC4CCC4)ncnc32)O1,–,10 µM (active)
NC(=O)Cn1c(=O)n(CCc2ccccc2)c(=O)c2c3c(sc21)CCCC3,10.9%,–
O=[N+]([O-])c1ccc(C[n+]2cccc3ccc4cccnc4c32)cc1,–,3.16 µM (active)
O=C(Nc1nc2cc(Cl)ccc2s1)C1CCCN(S(=O)(=O)c2cccc3cccnc23)C1 (stereo unspecified),–,25.1 µM (active)
O=C(CN(c1cccc(Br)c1)S(=O)(=O)c1ccccc1)N/N=C/c1cc([N+](=O)[O-])ccc1O,–,10 µM (active)
CCc1nc2c(OCc3ccc(Cl)cc3Cl)cccn2c1N(C=O)Cc1ccc(OC)cc1,–,3.16 µM (active)
CCOc1ccc(-n2c(-c3ccccc3)c[n+]3c2CCCCC3)cc1,–,3.55 µM (active)
O=C(Nc1ccccc1N1CCN(C(=O)c2ccccc2)CC1)c1ccc(Br)o1,–,28.2 µM (active)
CCn1c2ccccc2c2cc(NC(=O)COC(=O)c3cccc(S(=O)(=O)NC)c3)ccc21,21.7%,–

Structure (SMILES),"activity change, negative = inhibition",Potency
O=[N+]([O-])c1cc(Cl)c(O)c2ncccc12,–,8.91 µM (active)
CCCCC(=O)N(CCOC)c1nnc(-c2ccccc2C)s1,-14.2%,–
CCNc1ccc(Br)cc(C(=O)/C=C/c2ccccc2Cl)c1=O,-8.42% [at 11.4 µM],–
CCc1nc2ccc(C(=O)Nc3cc(-c4ccccc4)ccc3OC)cn2c1N(CC)CC(=O)N(C)C,–,31.6 µM (active)
COC(=O)[C@H]1C[C@H](OC(=O)NC2CC2)[C@@]2(O)CN(S(=O)(=O)c3ccc(C)cc3)CC2[C@H]1C(=O)OC (stereo partly specified),4.52% [at 11.4 µM],–
O=C(NCc1ccco1)c1nc2c(nnn2Cc2ccccc2Cl)c(=O)[nH]1,–,1.58 µM (active)
CC(C)N(C(=O)COC(=O)c1ccccc1C(=O)c1ccc(Cl)c([N+](=O)[O-])c1)C(C)C,-18% [at 11.4 µM],–
O=C1Nc2c(Br)cc(Br)c3cccc1c23,-4.4%,–
O=C(N/N=C/c1cc(Br)cc([N+](=O)[O-])c1O)c1ccc(NC(=O)c2ccc(F)cc2)cc1,–,3.16 µM (active)
CCCc1cc(=O)[nH]c(-n2[nH]c3c(c2=O)CCCC3)n1,–,12.6 µM (active)
COc1ccccc1N1C(=O)N(C(C)=O)C2C1Nc1ccccc1N2C (stereo unspecified),-19.7%,–
CN1CCN(c2nc(-c3ccccn3)nc3ccccc23)CC1,-26.3%,–
Cc1ccc(C(C)C)c(OCc2ccc(C(=O)N/N=C/c3ccc(O)cc3O)cc2)c1,–,2.51 µM (active)
NC(Cc1ccc(F)cc1)c1csc(Nc2cc(NCc3ccco3)ncn2)n1 (stereo unspecified),0.881% [at 11.4 µM],–
NNC(=O)/C(=N/Nc1ccccc1)S(=O)(=O)c1ccc(Cl)cc1,–,3.55 µM (active)
O=C(N/N=C(\Cc1ncc[nH]1)c1ccccc1)c1cccnc1,–,3.98 µM (active)
COc1ccccc1N1CCN(c2ccnc3cc(Cl)ccc23)CC1,–,10 µM (active)
CCCCc1ccc(NC(=O)N2CCN(c3cc(C)nc4ccccc34)CC2)c(C)c1,–,12.6 µM (active)
Cc1cc(C)cc(NC(=O)CCC(=O)Nc2cc(C)on2)c1,165% [at 11.4 µM],–
Cc1ccc(C(=O)NNC(=O)CCCN2C(=O)/C(=C/c3ccccc3Cl)SC2=S)cc1,–,11.2 µM (active)
O=C(Nc1ccc(Cl)c([N+](=O)[O-])c1)c1ccc(NCCCN2CCOCC2)c([N+](=O)[O-])c1,1.7%,–
CCOC(=O)c1ccccc1NC(=O)CSc1nc2ccccc2c(=O)n1CCCN1CCOCC1,–,17.8 µM (active)
